Test results taken from PubChem BioAssay AID504467 (National Center for Advancing Translational Sciences (NCATS), 2011).
Out of some 330,000 compounds screened, about 7,700 (2.3%) were called active. Roughly 26% stayed inconclusive and do not appear here. The sample holds actives, similar compounds and a random draw of the others, so the mix is not that of the screen. A number with no mark means an inactive call. The call rests on the fitted dose curve; in most records, active means well fitted inhibition curve with a large enough effect; inconclusive means small, poorly fitted or top-dose-only effect, or effect the other way; inactive means flat fitted curve, though single readings scatter.

test: qHTS screen for small molecules that inhibit ELG1-dependent DNA repair in human embryonic kidney (HEK293T) cells expressing luciferase-tagged ELG1; conditions: HEK293T ELG1-luciferase reporter, luminescence, 16 h, DNA damage induced by 5-fluorouridine; series mostly up to 46.1 µM; activity change, negative = inhibition: at the top concentration; further: nearly all actives have a fitted effect of over 55% in size
Procedure, shortened: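 DMSO vehicle served as the neutral condition. Each well held 2,000 cells given 5-fluorouridine plus compound; after 16 hr at 37 °C/5% CO2, ONE-Glo was added and luciferase measured 30 min later.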
On the % scale 0 is the no-effect control and ±100 the full control effect; potency means the concentration at half of the fitted maximal effect.

| SMILES | Potency | activity change, negative = inhibition [%] |
| --- | --- | --- |
| CC1CCC(NC(=O)CN(C)S(=O)(=O)c2ccc3c(c2)c(=O)n(C)c(=O)n3C)CC1 (stereo not drawn) |  | 2.58 |
| COc1ccc(NC(=O)c2sc3nc(C)nc(N4CCN(c5ccccn5)CC4)c3c2C)c(OC)c1 | 2.31 µM (active) |  |
| COc1ccc(OCCC(=O)c2ccc(OC)cc2)cc1 |  | 4.01 |
| COCCn1c(SCC(=O)Nc2cc(OC)ccc2OC)nc2c(c1=O)SC(C)C2 (stereo not drawn) |  | -7.11 |
| CC(=O)Nc1ccc(NS(=O)(=O)c2ccc3c(c2)NC(=O)CC(=O)N3)cc1 |  | 2.13 |
| CCN(CC(=O)NCCc1ccccc1)S(=O)(=O)c1ccccc1 |  | 6.38 |
| Cc1ccc(-c2nn(-c3ccccc3)cc2C(=O)NCCCN2CCCC2=O)cc1 |  | -12.5 |
| O=c1[nH]cccc1-c1nc2ccccc2n1Cc1ccc(Cl)cc1 |  | 1.7 |
| COC(=O)C(C)Sc1ccc2nnc(-c3cccc(F)c3)n2n1 (stereo not drawn) |  | 3.9 |
| CC(C)(C)OC(=O)C1=C(CO)CS[C@@H]2[C@H](NC(=O)Cc3ccccc3)C(=O)N12 |  | 11.9 |
| CC(=O)Nc1cccc(OCC(=O)/C=C2\N(C)c3ccccc3C2(C)C)c1 | 18.3 µM (active) |  |
| Cc1ccc(Br)c(NS(=O)(=O)c2cccc(C(=O)N3CCNC(=O)C3)c2)c1 |  | 11.5 |
| Cc1cc(C)cc(NC(=O)C2CCCN(S(=O)(=O)c3ccc4[nH]c(=O)ccc4c3)C2)c1 (stereo not drawn) |  | -7.94 |
| CCc1nc2ccccc2c(C(=O)NCc2ccc(OC)cc2)c1C |  | -3.67 |
| Cc1nnc(N/N=C/C2CC=CCC2)[nH]c1=O (stereo not drawn) |  | 8.5 |
| O=C(NC(=S)Nc1ccccc1N1CCCCC1)c1ccc(F)cc1 |  | 3.01 |
| Nc1nnnn1/N=C/c1cc([N+](=O)[O-])ccc1O |  | -2.35 |
| COC(=O)c1cc(S(=O)(=O)N2CCN(c3cc(C)ccc3C)CC2)c[nH]1 |  | -6.27 |
| O=C(CCS(=O)(=O)Cc1ccccc1)Nc1ccc2c(c1)OCCO2 |  | 21.4 |
| O=C(COc1ccccc1F)NNC(=O)c1cc(Br)ccc1Cl |  | 16.7 |
| CCN(CC(=O)NCCc1ccccc1)S(=O)(=O)c1ccc(C)cc1 |  | -15.1 |

| SMILES | Potency | activity change, negative = inhibition [%] |
| --- | --- | --- |
| O=C(CCCN1C(=O)c2cccc3cccc(c23)C1=O)N1CCN(Cc2ccc3c(c2)OCO3)CC1 | 2.31 µM (active) |  |
| CCOC(=O)c1c(C)[nH]c(C)c1S(=O)(=O)N(C)CC(=O)Nc1ccccc1C |  | 2.89 |
| CCC(=O)OCCNc1nc(-c2ccccc2)nc2ccccc12 |  | -11 |
| O=C(c1cn(-c2ccccc2)nc1-c1cccnc1)N1CCN(S(=O)(=O)c2ccccc2F)CC1 | 14.6 µM (active) |  |
| CC1(C)Cc2cccc(OCC(=O)NCc3ccccc3)c2O1 |  | 16.1 |
| O=C(COc1ccc(Br)cc1F)NCC1(N2CCCCC2)CCCCC1 |  | 7.66 |
| Cc1ccc(N2CCN(c3ccc([N+](=O)[O-])cn3)CC2)c(C)c1 |  | -15.6 |
| CN(C)c1ccc(Nc2c3c4c(cccc4n(C)c2=O)C(=O)c2ccccc2-3)cc1 | 7.31 µM (active) |  |
| CCN(c1ccccc1)S(=O)(=O)c1cc(C(=O)NCc2ccccn2)ccc1C |  | -4.44 |
| CCOc1ccc(NC(=O)CN(C)C(=O)c2cccc(S(=O)(=O)N3CCCC3)c2)cc1OCC |  | 4.54 |
| O=S(=O)(c1ccc(F)cc1)N1CCN(Cc2ccccc2C(F)(F)F)CC1 |  | -2.01 |
| COc1cccc(/C=N/Nc2cc(C)nc(-c3ccccc3O)n2)c1O | 5.8 µM (active) |  |
| O=C(O)c1ccccc1C(=O)Nc1nc(-c2ccccc2)cs1 |  | 10.9 |
| NC(=O)c1ccc(Nc2ccc3c(c2)CCC3)c([N+](=O)[O-])c1 | 11.6 µM (active) |  |
| COc1cc(NS(=O)(=O)c2ccccc2)ccc1-n1nc(C)cc1C |  | 1.2 |
| CCCCNC(=O)c1cn(CC)c2cc(N3CCN(C(=O)c4ccco4)CC3)c(F)cc2c1=O | 14.6 µM (active) |  |
| Cc1noc(C)c1C(=O)OCC(=O)/C=C1\N(C)c2ccccc2C1(C)C |  | 10.3 |
| Cc1cc(C)c2[nH]c(=O)c(CN(Cc3ccccc3)C(=S)NCCCN(C)C)cc2c1 |  | 13.4 |
| CC(C)CC(O)C1CCN(C(=O)CCc2nnc(-c3ccc4c(c3)OCO4)o2)CC1 (stereo not drawn) |  | -2.7 |
| O=C(CCNC(=O)c1ccccc1Cl)NN=Cc1ccco1 |  | 2.44 |
| N#Cc1c(NC(=O)CCCN2C(=O)c3ccccc3C2=O)oc(-c2ccccc2)c1-c1ccccc1 | 7.94 µM (active) |  |

| SMILES | Potency | activity change, negative = inhibition [%] |
| --- | --- | --- |
| Cc1cc2oc(=O)cc(CN3CCN(Cc4ccccc4)CC3)c2cc1C |  | -0.0674 |
| Cc1noc(C)c1C(=O)N1CCOCC1 |  | 9.19 |
| CC(C)N(C(=O)[C@H]1C[C@H](CC(=O)NCCC2=CCCCC2)C(=O)N2CCc3c([nH]c4cc(CCC(=O)N(C)C)ccc34)[C@]12C)C(C)C |  | -10.1 |
| NC(=O)C1CCN(C(=O)c2cn(-c3ccccc3)nc2-c2cccnc2)CC1 |  | 7.76 |
| COc1cccc(N(CC(=O)NC2CCCCCC2)S(=O)(=O)c2ccccc2)c1 |  | 8.34 |
| COc1ccc(CCNc2nc3ccc(C)cc3n3cnnc23)cc1OC |  | -17.1 |
| CCOC(=O)C1CCN(S(=O)(=O)c2c(C)noc2C)CC1 |  | 15.1 |
| Cc1ccc(Oc2nc(-c3ccccn3)nc3ccccc23)cc1 | 18.3 µM (active) |  |
| O=C(c1cc(C(=O)N2CCN(c3ccc(F)cc3)CC2)cc([N+](=O)[O-])c1)N1CCN(c2ccc(F)cc2)CC1 | 11.2 µM (active) |  |
| O=C(COc1ccc([N+](=O)[O-])cc1Cl)Nc1ccc2[nH]c(=O)[nH]c2c1 |  | -1.89 |
| CCOc1ccccc1NC(=O)CCS(=O)(=O)c1cccc2nsnc12 |  | -1.26 |
| COc1ccc2ccccc2c1/C=N/NC(=O)c1cc(C)[nH]n1 |  | -0.422 |
| Cn1c(=O)c2c(nc(N/N=C/c3cccs3)n2Cc2ccc(Br)cc2)n(C)c1=O | 20.6 µM (active) |  |
| CCN(CC(=O)Nc1ccc2c(c1)OCO2)S(=O)(=O)c1ccccc1 |  | 1.72 |
| Cc1ccc(C(=O)Nc2nnc(C3=COCCO3)o2)cc1C |  | 4.93 |
| CC(C)(CNC(=O)Cc1ccc(Cl)cc1Cl)N1CCOCC1 |  | 3.16 |
| O=C(O)/C=C/c1cn(Cc2ccccc2)nc1-c1cccs1 |  | -14.2 |
| Cc1nc2ccccc2c(=O)n1-c1ccc(F)c(NC(=O)c2cccs2)c1 |  | -29.9 |
| COc1ccc(C(=O)NC(=S)Nc2ccc(N3CCCC3)cc2)cc1OC |  | 26.5 |
| COc1ccc(C(=O)COC(=O)c2ccc([N+](=O)[O-])s2)cc1OC |  | 12.6 |
| COc1ccc(-n2c(=O)[nH]c3cc(C(=O)NCCc4ccc(OC)c(OC)c4)ccc3c2=O)c(OC)c1 |  | -14.1 |
